Data on 91 molecules can be found in PubChem BioAssay AID425 (Sanford-Burnham Center for Chemical Genomics, 2006).

Where “and” joins values, the source holds several entries; their conditions need not be identical. Equal values may be shown once. About 190 (0.17%) of roughly 110,000 compounds were called active. No stated cut-off is given here; in the data, active means inhibition above about 50%; inactive means the rest. The list comes from a sample in which actives are over-represented; it also holds similar structures and randomly drawn compounds. Results with a measured potency or affinity are listed apart. Some compounds were tested as several samples or in several runs, with calls that do not always agree.

The target of this assay is Dual specificity protein phosphatase 6 (Rattus norvegicus) (UniProt Q64346). Kind of assay: MKP-3 phosphatase inhibitors, primary screen, biochemical, rat enzyme, in vitro (AID 425).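 Further: plate controls were vehicle for no effect and reference inhibitor for full effect.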 Conditions: recombinant MKP-3 phosphatase activity, fluorescence; at 20 µM; stronger effect = higher value.
Sequence of Dual specificity protein phosphatase 6 (Rattus norvegicus) (Q64346 whole entry, looked up): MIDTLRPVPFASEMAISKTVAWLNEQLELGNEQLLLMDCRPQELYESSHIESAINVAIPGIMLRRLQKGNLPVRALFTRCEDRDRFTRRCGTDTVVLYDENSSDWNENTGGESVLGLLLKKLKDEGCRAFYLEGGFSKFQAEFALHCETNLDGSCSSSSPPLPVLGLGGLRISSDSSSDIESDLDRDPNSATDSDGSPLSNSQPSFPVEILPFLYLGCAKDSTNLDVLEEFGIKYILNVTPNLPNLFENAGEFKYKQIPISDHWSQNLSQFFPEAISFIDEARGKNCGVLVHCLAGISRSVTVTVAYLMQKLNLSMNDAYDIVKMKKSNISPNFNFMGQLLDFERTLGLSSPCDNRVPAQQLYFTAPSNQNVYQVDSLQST
Take `O=C(NCc1cccs1)C1CCN(S(=O)(=O)N2CCCC2)CC1`: the inhibition is 3.1% (inactive). The same measure for `COc1ccc(Cl)cc1NC(=O)c1cc2nc(-c3ccccc3)cc(C)n2n1`: 63.8% (active); for `COC(=O)c1sc(=S)n(-c2cc(F)ccc2F)c1N`: 10.2% (inactive); for `O=C(NN=C(C1CC1)C1CC1)c1cc2ccccc2cc1O`: 1.9% (inactive). The same measure for `COc1ccc(S(=O)(=O)/N=C2\C=C(Br)C(=O)c3ccccc32)cc1`: 97.9% (active). Turning to `COc1ccc(/C=N/NC(=O)c2cccc([N+](=O)[O-])c2)cc1Br`, the inhibition is -2.3% (inactive). The same measure for `Cc1cccc(Nc2nc3c(s2)CCCC3)c1`: 95.3% (active); for `Cc1ccc2[nH]c(C)c(CC(=O)N/N=C/c3cccnc3)c2c1`: -2% (inactive). As for `COc1cc(C(=O)O)c(-n2c(C)ccc2C)cc1OC`, the inhibition was 5% (inactive). The value for `Cc1ccc(C2CC(C(F)(F)F)n3nc(C(=O)N(Cc4ccccc4)Cc4ccccc4)cc3N2)cc1` (stereo unspecified) was 3.9% (inactive); that for `Oc1c(Br)cc(Br)cc1C=Nc1ccc(Br)c2cccnc12` was 52.9% (active).

For the molecule `O=C(NCCN1CCOCC1)c1cnn2c(C(F)(F)F)cc(-c3ccc(Br)cc3)nc12`, the inhibition is -0.4% (inactive). The value for `CC(=O)Nc1ccc(NC2=C(Cl)C(=O)c3ccccc3C2=O)cc1` was 3.8% (inactive); that for `Cc1ccc(/C(O)=C(\C#N)c2nc3ccccc3[nH]2)cc1` was 5.3% (inactive); that for `Brc1cccc(CN2CCN(C3CCN(Cc4ccccc4)CC3)CC2)c1` was 3.4% (inactive). In the case of `CCNc1nc(NS(=O)(=O)c2ccc(C)cc2)nc(SC)n1`, the inhibition is 0.7% (inactive). The same measure for `Cc1onc(-c2ccccc2)c1C(=O)NCCNc1c(Cl)cccc1[N+](=O)[O-]`: 3.9% (inactive); for `O=C(O)c1cc(-c2ccc(C=C3C(=O)c4ccccc4C3=O)o2)ccc1O`: 47.2% (inactive). For `O=C(CSC(=S)N1CCOCC1)c1ccc([N+](=O)[O-])cc1`, the inhibition is 2.2% (inactive). The value for `C=CCn1c(NC(=O)c2ccccc2)c(C#N)c2nc3ccccc3nc21` was 23.5% (inactive). The same measure for `O=[N+]([O-])c1ccc(C=Nc2ccc(Cl)c([N+](=O)[O-])c2)s1`: 67.5% (active). The value for `N/C(=N\OC(=O)c1ccccc1I)c1cccnc1` was -4% (inactive); that for `COc1ccc2c(c1)c(=O)c(Br)c(C)n2Cc1ccccc1` was -17.6% (inactive). For `Cc1ccc(S(=O)(=O)N2CCN(Cc3ccccc3[N+](=O)[O-])CC2)cc1`, the inhibition was 3.5% (inactive). The value for `Cc1cc2nc3s/c(=C/c4ccc(-c5ccc(Cl)cc5)o4)c(=O)n3c2cc1C` was 0.8% (inactive); that for `CCC(=O)N1c2ccc(S(=O)(=O)CCC(=O)N3CCn4c3nc3ccccc34)cc2CC1C` (stereo unspecified) was 6.1% (inactive). The value for `COc1ccc(CNS(=O)(=O)c2ccc([N+](=O)[O-])cc2)cc1` was -4% (inactive).

In the case of `O=C1NN(c2ccccc2)C(=O)/C1=C/c1ccc(-c2ccc(F)cc2)o1`, the inhibition was -3.3% (inactive).

Turning to `O=C1C(Nc2ccc(Cl)cc2)=C(N2CCOCC2)C(=O)c2ccccc21`, the inhibition was 2% (inactive). The same measure for `CC(C)(C)C1=CC(=O)C=C(C(C)(C)C)C1=O`: 6.8% (inactive).

On to `O=C(Nc1ccc(-c2nc3ccccc3[nH]2)cc1)c1ccc(Br)o1`, for which the inhibition is 8.1% (inactive). The same measure for `O=C(c1ccc([N+](=O)[O-])cc1)N1CCN(Cc2ccccn2)CC1`: 1.2% (inactive); for `Cc1ccc(-c2nnc(NC(=O)Nc3ccc(Cl)c(Cl)c3)s2)cc1`: -1.5% (inactive).

As for `CN(C)CCC(=O)c1ccc(O)cc1`, the inhibition was 3.3% (inactive). Turning to `O=c1/c(=C\c2ccc(-c3cccc(Cl)c3)o2)sc2nc3ccccc3n12`, the inhibition is 0.1% (inactive).

As to `CCOc1ccccc1C=Nc1ccc(C(N)=O)cc1`, the inhibition is -2.2% (inactive). Turning to `Cc1cc(NC(=O)c2nn3c(c2Cl)NC(c2ccc(Br)cc2)CC3C(F)(F)F)no1` (stereo unspecified), the inhibition is -0.7% (inactive).

On to `O=C1NC(=S)N(c2ccccc2F)C(=O)/C1=C/c1ccc(I)o1`, for which the inhibition is 91.2% (active). The value for `O=c1/c(=C/c2ccc(-c3ccc([N+](=O)[O-])cc3Cl)o2)sc2nc3cc(Br)cnc3n12` was 1% (inactive); that for `O=C(O)CC(NC(=O)C(c1ccccc1)c1ccccc1)c1ccco1` (stereo unspecified) was -9.2% (inactive); that for `O=C(Nc1ncc(Cc2ccc(Cl)c(Cl)c2)s1)c1ccccc1Cl` was 3.9% (inactive). The value for `CCSc1nc(N)c2c3c(sc2n1)COC(C)(CC)C3` (stereo unspecified) was 3.9% (inactive). The value for `Cc1ccc(C)n1-c1cc(C(=O)O)ccc1O` was 32.6% (inactive); that for `Cc1ccc(-c2ccc(C=C3C(=O)NC(=O)NC3=O)o2)c(Br)c1` was 26.6% (inactive). Consider `O=C(CNc1cccc2ccccc12)N/N=C/c1cn(Cc2ccccc2)c2ccccc12`, for which the inhibition is 4.7% (inactive). The value for `CCCC1=NN2C(=N)/C(=C/c3cc(OC)ccc3OC)C(=O)N=C2S1` was 1.4% (inactive); that for `Oc1ccc(N=Cc2ccc(O)c(O)c2)cc1` was 69.4% (active) and -3.7% (inactive).

Regarding `Cc1ccccc1NC(=O)C(C)NC(=O)C12CC3CC(CC(C3)C1)C2` (stereo unspecified), the inhibition was 1.2% (inactive).

`CCN(CC)c1ccc(N=Cc2cccc(O)c2O)cc1`: the inhibition was 16.1% (inactive). As for `O=C1NC(=S)S/C1=C/c1ccccc1OS(=O)(=O)c1ccccc1[N+](=O)[O-]`, the inhibition was 1.4% (inactive). As to `CCOc1ccc(N(CC(=O)NCc2ccccc2)S(C)(=O)=O)cc1`, the inhibition is -13.8% (inactive). Regarding `CN(C)CCCNC(=O)c1cccc(F)c1`, the inhibition was -3.1% (inactive). The value for `CC(C)(C)C(=O)CC(O)(c1ccccc1)C(F)(F)C(F)F` (stereo unspecified) was -1.8% (inactive); that for `O=C(COc1ccccc1[N+](=O)[O-])Nc1ccc(-c2nc3ncccc3o2)cc1` was 16% (inactive); that for `CCn1cc(C(=O)NC2CCC(C)CC2)c(=O)c2cc(S(=O)(=O)N3CCCCC3)ccc21` (stereo unspecified) was 56.1% (active). The value for `CC(=O)Nc1ccc(S(=O)(=O)NCC(C)NS(=O)(=O)c2ccc(NC(C)=O)cc2)cc1` (stereo unspecified) was -11.4% (inactive); that for `CC(C(=O)NCc1ccccn1)N1C(=O)c2ccccc2C1=O` (stereo unspecified) was -2.2% (inactive); that for `Cc1nc2ncccn2c1-c1csc(Nc2cccc(O)c2)n1` was 2.7% (inactive). The same measure for `CSCCNS(=O)(=O)c1ccc(NC(C)=O)cc1`: 1.1% (inactive).

On to `C=CCOc1ccc(/C=C2\C(=O)NC(C)=C2C(=O)OC)cc1OC`, for which the inhibition was 3% (inactive). The same measure for `O=C1NN(c2ccccc2)C(=O)/C1=C/c1ccc(Br)o1`: 75.8% (active). The value for `COc1c(Cl)cc(C(=O)Nc2ccc(N3CCOCC3)cc2)cc1Cl` was 3.1% (inactive); that for `Cc1cc(C)cc(N2C(=O)NC(=O)/C(=C\c3ccc([N+](=O)[O-])o3)C2=O)c1` was 25.1% (inactive); that for `C=CCN1C(=O)/C(=C\c2ccc(I)o2)C(=O)NC1=S` was 4.5% (inactive).

Turning to `CCCC(=O)OCC(=O)Nc1cc(C(C)(C)C)nn1-c1ccccc1`, the inhibition was -0.4% (inactive). The value for `CCCOc1ccc(C(=O)Nc2ccc(C)cc2[N+](=O)[O-])cc1` was 2.7% (inactive); that for `Cc1onc(-c2ccccc2Cl)c1C(=O)NCc1cccs1` was 5.5% (inactive). As to `CC(C)CSc1nc2c(c(=O)[nH]c(=O)n2C)n1CC(O)COc1cccc2ccccc12` (stereo unspecified), the inhibition is -2.5% (inactive). The value for `O=C(Cn1c(NCCCO)nc2ccccc21)c1ccco1` was -11.1% (inactive). On to `Cc1ccc(-c2ccc(C=C3C(=O)N(C)C(=O)N(C)C3=O)o2)cc1[N+](=O)[O-]`, for which the inhibition is -5.2% (inactive). Consider `O=C(CSc1nc(O)c(Cc2ccccc2)c(=O)n1-c1ccccc1)N1CCOCC1`, for which the inhibition is 3% (inactive). The value for `O=C1C(Cl)=C/C(=N\S(=O)(=O)c2ccc(Cl)cc2)C(Cl)=C1Cl` was -1% (inactive); that for `Cc1cc(N2CCCC(C(=O)Nc3ccc4c(c3)CCC4)C2)n2ncnc2n1` (stereo unspecified) was -8.9% (inactive). The same measure for `CCCCNCCCOc1ccccc1CC`: -0.3% (inactive); for `O=C1NN(c2ccccc2)C(=O)/C1=C/c1ccc(-c2cccc([N+](=O)[O-])c2)o1`: 6.9% (inactive); for `O=c1[nH]c2c(n(C3CCCCC3)c1=O)CCC2`: -11.2% (inactive). The same measure for `O=C1NC(=S)N(c2ccccc2F)C(=O)/C1=C/c1ccc(OCc2cccc(C(=O)O)c2)cc1`: 68.5% (active); for `O=C1c2ccc(-c3nc4ccccc4c(=O)o3)cc2C(=O)N1c1ccc(I)cc1`: -0.1% (inactive). Regarding `O=c1[nH]c(=S)n(-c2ccccc2F)c(O)c1C=C1C=CC=N1`, the inhibition is 60.5% (active).

In the case of `CCOc1ccc(N(CC(=O)NCc2ccc(OC)cc2)S(=O)(=O)c2ccc(Br)cc2)cc1`, the inhibition was -0.5% (inactive).

`CC1(C)OC(=O)C(=Cc2ccc(I)o2)C(=O)O1`: the inhibition is 101% (active). Consider `O=C(Nc1ccc(C(=O)N2CCOCC2)cc1)Nc1cccc2ccccc12`, for which the inhibition was 2% (inactive). The value for `Cc1cc(N2C(=O)NC(=O)/C(=C\c3ccco3)C2=O)ccc1Br` was 42.1% (inactive); that for `Cn1c(/C=C/c2ccc(Br)cc2)nc2ccccc2c1=O` was 0.8% (inactive); that for `CN(C)CCCNC(=O)c1ccc(CN(c2ccccc2)S(C)(=O)=O)cc1` was -6.3% (inactive).

Take `O=C(c1ccccc1)c1ccc(N=Cc2ccc([N+](=O)[O-])s2)cc1`: the inhibition is 62.2% (active).

Take `COc1ccc(/C=C/C(=O)Nc2ccc(C)c([N+](=O)[O-])c2)cc1OC`: the inhibition was -0.5% (inactive). The same measure for `COc1ccccc1N1C(=O)C2C3C=CC(O3)C2C1=O` (stereo unspecified): -2.7% (inactive). The same measure for `c1ccc(-c2nnc(-c3ccccn3)nc2-c2ccccc2)cc1`: -0.7% (inactive). The value for `CN1C(=O)/C(=C2\SC(=S)N(CC(=O)O)C2=O)c2ccccc21` was 2% (inactive).

As to `CC1(C(=O)O)CCC(C(=O)N2CCOCC2)C1(C)C` (stereo unspecified), the inhibition is -3.7% (inactive).
